From PubChem BioAssay AID1159580 (chemical genetic matrix, 2015)
Where “and” joins values, the source holds several entries; their conditions need not be identical. Equal entries are not always repeated. About 2,000 (36%) of roughly 5,500 compounds were called active. Inconclusive results (about 18%) are left out. No stated cut-off is given here; in the data, active means normalized growth mostly below about 0.91 (no sharp cut-off); inconclusive means no clear call, values can overlap the other calls; inactive means mostly above about 0.92. Some of the results follow.

Assay: chemical genetic growth profiling, strain panel (AID 1159580);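 further: tested at 20 µM; growth read once vehicle control cultures reached saturation at 30 °C; 1 = growth at the plate median or of vehicle wells; lower values mean less growth of the strain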
Details: S. cerevisiae deletion strains, growth OD

Measured: normalized growth

CN1CCOC(c2ccccc2)c2ccccc2C1 (configuration not stated)
inactive: locus YAL013W, strain DEP1, active compounds read low 1.01 | locus YAL021C, strain ccr4, active compounds read low 0.949 | locus YAL026C, strain drs2, active compounds read low 0.969 | locus YAL030W, strain snc1, active compounds read low 0.976 | locus YBL061C, strain skt5, active compounds read low 0.979 | locus YBR009C, strain hhf1, active compounds read low 0.984 | locus YBR021W, strain FUR4, active compounds read low 1.07 | locus YBR023C, strain chs3, active compounds read low 0.974 | locus YBR171W, strain sec66, active compounds read low 0.976 | locus YBR229C, strain ROT2, active compounds read low 1 | locus YBR231C, strain swc5, active compounds read low 0.977 | locus YBR279W, strain paf1, active compounds read low 0.975 | locus YCL011C, strain gbp2, active compounds read low 0.966 | locus YCL016C, strain dcc1, active compounds read low 1 | locus YCL029C, strain bik1, active compounds read low 1.04 | locus YCL061C, strain MRC1, active compounds read low 0.979 | locus YCL069W, strain vba3, active compounds read low 0.984 | locus YCR088W, strain abp1, active compounds read low 0.973 | locus YDL005C, strain med2, active compounds read low 0.979 | locus YDL035C, strain GPR1, active compounds read low 1 | locus YDL040C, strain nat1, active compounds read low 0.967 | locus YDL074C, strain BRE1, active compounds read low 1.05 | locus YDL101C, strain DUN1, active compounds read low 1.02 | locus YDL134C, strain PPH21, active compounds read low 1 | locus YDL185W, strain tfp1, active compounds read low 1.02 | locus YDL192W, strain arf1, active compounds read low 1.02 | locus YDR001C, strain nth1, active compounds read low 0.974 | locus YDR069C, strain doa4, active compounds read low 0.91 | locus YDR101C, strain arx1, active compounds read low 1.01 | locus YDR137W, strain rgp1, active compounds read low 0.988 | locus YDR150W, strain NUM1, active compounds read low 0.992 | locus YDR159W, strain sac3, active compounds read low 0.916 | locus YDR162C, strain NBP2, active compounds read low 1.01 | locus YDR195W, strain ref2 0.941 | locus YDR297W, strain sur2, active compounds read low 0.985 | locus YDR318W, strain mcm21, active compounds read low 1.03 | locus YDR334W, strain swr1, active compounds read low 0.917 | locus YDR335W, strain msn5, active compounds read low 0.995 | locus YDR388W, active compounds read low 1.02 | locus YDR392W, strain spt3, active compounds read low 0.987 | locus YDR502C, strain sam2, active compounds read low 1.01 | locus YEL003W, strain gim4, active compounds read low 0.989 | locus YEL037C, strain rad23, active compounds read low 0.985 | locus YEL061C, strain CIN8 (second series), active compounds read low 0.971 | locus YEL061C, strain CIN8, active compounds read low 1 | locus YER015W, strain faa2, active compounds read low 0.992 | locus YER016W, strain bim1, active compounds read low 0.975 | locus YER110C, active compounds read low 1.02 | locus YER111C, strain swi4, active compounds read low 0.971 | locus YER155C, strain BEM2 (second series), active compounds read low 1.01 | locus YER155C, strain BEM2, active compounds read low 1.01 | locus YER167W, strain BCK2, active compounds read low 1.01 | locus YFR010W, strain ubp6, active compounds read low 0.966 | locus YGL078C, strain dbp3, active compounds read low 1.02 | locus YGL086W, strain mad1, active compounds read low 0.998 | locus YGL167C, strain pmr1, active compounds read low 0.981 | locus YGL173C, strain kem1, active compounds read low 0.958 | locus YGL227W, strain vid30, active compounds read low 0.951 | locus YGL240W, strain doc1, active compounds read low 0.977 | locus YGL248W, strain PDE1, active compounds read low 1.01 | locus YGL253W, strain hxk2, active compounds read low 0.963 | locus YGR078C, strain PAC10, active compounds read low 1.02 | locus YGR135W, strain pre9, active compounds read low 1.02 | locus YGR229C, strain SMI1, active compounds read low 0.987 | locus YGR252W, strain gcn5, active compounds read low 0.997 | locus YHR013C, strain ard1, active compounds read low 0.992 | locus YHR027C, strain rpn1, active compounds read low 0.98 | locus YHR030C, strain SLT2, active compounds read low 1 and 0.998 | locus YHR079C, strain IRE1 (second series), active compounds read low 1.02 | locus YHR079C, strain IRE1, active compounds read low 0.985 | locus YHR094C, strain hxt1, active compounds read low 1.01 | locus YHR129C, strain ARP1, active compounds read low 1.01 | locus YHR142W, strain chs7, active compounds read low 0.963 | locus YHR200W, strain rpn10, active compounds read low 1.02 | locus YIL066C, strain RNR3, active compounds read low 1.01 | locus YIL073C, strain SPO22, active compounds read low 1.06 | locus YIL125W, strain kgd1, active compounds read low 1.01 | locus YIR030C, strain dcg1, active compounds read low 1.02 | locus YJL092W, strain hpr5, active compounds read low 0.986 | locus YJL095W, strain BCK1 (second series), active compounds read low 0.975 | locus YJL095W, strain BCK1, active compounds read low 1.02 and 0.995 | locus YJL115W, strain asf1, active compounds read low 0.949 | locus YJL129C, strain trk1, active compounds read low 0.968 | locus YJL134W, strain LCB3, active compounds read low 1 | locus YJL154C, strain vps35, active compounds read low 0.95 | locus YJL164C, strain tpk1, active compounds read low 0.984 | locus YJL166W, strain qcr8, active compounds read low 0.968 | locus YJL168C, strain set2, active compounds read low 1.02 | locus YJL187C, strain SWE1 (second series), active compounds read low 1.02 | locus YJL187C, strain SWE1, active compounds read low 0.985 | locus YJR043C, strain POL32, active compounds read low 1.03 | locus YJR066W, strain TOR1, active compounds read low 0.945
